The structures appear in SMILES notation. About 83,000 compounds went through this panel and 20% of them were active in at least one assay; those are over-represented in the sample as a whole.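 Growth was measured after 48 h exposure to one concentration of compound in 96-well plates. Values under 10 count as active.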 Unmarked numbers belong to inactive results. Active and inactive are the calls of the source.

The subject of the assay is HL-60(TB) leukemia. As to the kind of experiment: NCI-60 one-dose screen, 48 h (100 = growth as untreated, 0 = no growth, -100 = all killed). The following applies: 10 µM unless noted.
As for `O=S(=O)(NCCNc1nccc(-c2c(-c3ccccc3)nc3sccn23)n1)c1ccc(O)cc1`, the growth was 68%. With `CCCCC(=O)Nc1nc2ccc(SCCC)cc2s1` the figure was 19.5%; with `Nc1ccc(C2=CC(c3ccc(Cl)cc3)N3C=CSC3=N2)cc1` (stereo not given), -19.3% (active); with `CCCCCCCCCC[N+](C)(C)N`, 90.2%. For `CC12OC(CC(O)C1O)n1c3ccccc3c3c4c(c5c6ccccc6n2c5c31)C(=O)N(CCN1CCCC1)C4=O` (stereo not given) the value was 18.3%. With `Cc1cc2c(c(C)c1Cl)C(=O)/C(=C/c1ccco1)O2` the figure was 97.5%. On to `Clc1ccc2c(c1)-n1cccc1C(c1ccc3ccccc3c1)=NC2`, for which the growth was 76.9%. `CCOC(=O)c1cc2oc(/C=C/c3cc(=O)c4cc(Cl)ccc4o3)cc2[nH]1`: the growth is 93%. For `c1ccc2c(c1)CN(CCCN1CCOCC1)C2`, the growth was 105%.

Turning to `COc1ccc(-c2nn(-c3ccc(NC(=O)Nc4ccc(Cl)c(C(F)(F)F)c4)cc3)cc2-c2ccncc2)cc1Cl`, the growth was -11.9% (active). Turning to `C=C1C(=O)O[C@H]2[C@H]1CC/C(COC(=O)CCCCCCC(=O)OC/C1=C/CC[C@@]3(C)O[C@H]3[C@H]3OC(=O)C(=C)[C@@H]3CC1)=C\CC[C@@]1(C)O[C@@H]21`, the growth is -13.8% (active). For `CC1(C)C=CC[C@]2(C)[C@H]3CC[C@@H]4[C@H]5[C@H](C(=O)/C=C/c6cccnc6)CC[C@]5(CO)CC[C@@]4(C)[C@]3(C)CC[C@@H]12` the value was -29.2% (active).

As for `CN(C)CCCn1c2c(c3ccc(N4CCNCC4)cc3c1=O)C(=O)c1ccccc1-2`, the growth is 8.73% (active). With `COc1cc(Nc2nc3ccccc3cc2C(=O)Nc2ccc(F)c(F)c2)cc(OC)c1OC` the figure was 19.8%; with `Cc1cc(-c2ccc(N=Nc3c(S(=O)(=O)O)cc4cc(S(=O)(=O)O)cc(N)c4c3O)c(C)c2)ccc1N=Nc1cc(S(=O)(=O)O)c2ccccc2c1O`, 98.7%. With `O=C(CSc1nc(-c2ccc(Cl)cc2)cn1-c1ccc(Cl)cc1)c1ccc(Br)cc1` the figure was 97.1%.

`C/C(=C(/c1ccc(O)cc1)c1ccc(Cl)cc1)c1ccccc1`: the growth is -20.7% (active). For `CN(C)CCNC(=O)c1cc2c3cc(Cl)ccc3[nH]c2c2ncccc12` the value was -64.8% (active). With `O=C1CCC(C(=O)N/N=C/c2ccc([N+](=O)[O-])cc2)N1` (stereo not given) the figure was 96.7%; with `C=C1C(=O)O[C@H]2[C@H]1CC/C(COC(=O)c1cn(C)c3ccccc13)=C\CC[C@@]1(C)O[C@@H]21`, 2.98% (active). For `Fc1ccc(C2CC(c3cccc(Nc4ccncc4)c3)=NN2c2cc(Cl)cc(Cl)c2)cc1` (stereo not given) the value was -13.2% (active); for `COc1cc(C2CC(c3ccc4c(c3)OCO4)=NN2C=O)cc(OC)c1OC` (stereo not given), 0.568% (active); for `CC1(C)CC[C@]2(C(=O)N3CCNCC3)CC[C@]3(C)C(=CC[C@@H]4[C@@]5(C)CCC(=O)C(C)(C)[C@@H]5CC[C@]43C)[C@@H]2C1`, 102%. Turning to `CC(C)=CC/C=C(/C)[C@H]1CC[C@]2(C)[C@@H]1CC[C@@H]1[C@@]3(C)CC/C(=N/O)C(C)(C)[C@@H]3CC[C@]12C`, the growth was 5.9% [100 µM] (active). With `N=C(N)Sc1cccc[n+]1[O-]` the figure was 27.8%; with `CCOC(=O)/C(=C(/C)NCC(C)C)c1cc(O)c(O)c2c(C)cc(=O)[nH]c12`, -6.69% (active). `O=C1Nc2ccc(F)cc2/C1=N/c1nnc(Sc2ccccc2)s1`: the growth is 49.6%.

With `COc1ccccc1CNCCCN1C(=O)c2ccc3c4c(ccc(c24)C1=O)C(=O)N(CCCNCCCN)C3=O`, the growth was -42.3% (active). For `O=C(NNC(=O)N1c2ccccc2C=Cc2ccccc21)c1ccccc1`, the growth is 98.8%.

For `CC(C)(c1ccc(OCC(O)CNCc2ccco2)cc1)c1ccc(OCC(O)CNCc2ccco2)cc1` (stereo not given), the growth was 63.9%.

For the compound `O=c1oc2ccccc2cc1-c1csc(N=Nc2c(O)[nH]c3ccc(Cl)cc23)n1`, the growth is 105%. For `Cc1cc(C)c(C#N)c(Sc2nc(C)c([N+](=O)[O-])c(C)c2C#N)n1` the value was 66.2%; for `CNC(=O)c1cccc2cc(Oc3ccnc4cc(OCC5(N)CC5)c(OC)cc34)ccc12`, 91.6%. With `CCCN(CCSSCCNc1nc(N(C)O)nc(N(C)O)n1)c1nc(N(C)O)nc(N(C)O)n1` the figure was 88%. For `CCCCC#Cc1c(I)n(C)c(=O)[nH]c1=O`, the growth is -10.8% (active).

(Values after PubChem BioAssay (NCI).)
